{"source": "PubChem BioAssay AID743397", "about": "(Broad Institute, 2014)", "note": "Out of some 340,000 compounds screened, about 330 (0.097%) were called active. The sample holds actives, similar compounds and a random draw of the others, so the mix is not that of the screen. Unmarked numbers belong to inactive results.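 The calls were made as follows: active = mean replicate inhibition of at least 30% and at least 1% of replicates passing that level; inconclusive = only one of the two criteria is met; inactive = neither criterion is met.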", "data": [{"test_system": "Voltage-dependent L-type calcium channel subunit alpha-1D (CaV1.3) ICDI/IQ interaction", "experiment": "Disruptors of the CACNA1D IQ motif to Ca2+-dependent inactivation inhibitor domain association, primary screening, Förster resonance energy transfer in intact living cells, one concentration (AID 743397);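 also: 0% = median of the neutral control wells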", "settings": "HEK cells, CFP/YFP FRET ICDI-IQ, plate reader, 10 min; at 12.3 µM; hits give high values; percent FRET-ratio fall versus neutral wells", "values": [{"molecule": "CCCCCCCCN1C(=O)[C@@H](CC(=O)NCc2ccc(C)o2)C[C@@]2(C(=O)OC)C1=C[C@H](C(C)(C)C)O[C@@H]2C", "inhibition": "-10.3%"}, {"molecule": "CCCCCc1c(-c2ccc(OC)c(OC)c2)ncn1CCc1ccccc1OC", "inhibition": "-11%"}, {"molecule": "N#Cc1cccc(Nc2c3c(nc4ccccc24)CCCC3)c1", "inhibition": "-2.56%"}, {"molecule": "O=C(NN=Cc1ccco1)C(=O)Nc1ccc(Cl)c([N+](=O)[O-])c1", "inhibition": "-13%"}, {"molecule": "CC[C@H](C)[C@H]1CNC(=O)C(=O)N1CC1CCN(CCc2ccc(OC)c(OC)c2)CC1", "inhibition": "-5.2%"}, {"molecule": "COC(=O)c1ccc2ccccc2c1OC1OC(CO)C(O)C(O)C1NC(C)=O", "note": "(configuration not stated)", "inhibition": "-1.34%"}, {"molecule": "CC(C)(C)c1ccc(S(=O)(=O)NCC2CCN(C(=O)C(=O)c3cc4ccccc4o3)CC2)cc1", "inhibition": "-8.19%"}, {"molecule": "CCOC(=O)c1oc2c(CN3CCN(C)CC3)c(O)ccc2c(=O)c1-c1ccc(Br)cc1", "inhibition": "-4.95%"}, {"molecule": "COC(=O)[C@@]12C[C@@H](CC(=O)NCCCCc3ccccc3)C(=O)N(Cc3ccccc3)C1=CCC(C)(C)C2", "inhibition": "-17%"}, {"molecule": "CCOCCn1c(-c2ccccc2)nc2ccccc21", "inhibition": "-20.2%"}, {"molecule": "CCOC(=O)c1cccc(NC(=O)C2CCCN(S(=O)(=O)c3cnc[nH]3)C2)c1", "note": "(configuration not stated)", "inhibition": "-9.58%"}, {"molecule": "CC1CCN(CCCn2c(SCC(=O)NC3CCCC3)nc3ccccc3c2=O)CC1", "inhibition": "-1.93%"}, {"molecule": "C[C@H]1[C@H](c2ccccc2)Oc2cc(Br)ccc2S(=O)(=O)N1Cc1cccc(F)c1", "inhibition": "-4.74%"}, {"molecule": "COc1ccc(S(=O)(=O)Nc2ccc3c(c2)C(=O)N([C@H](C)CO)C[C@H](C)[C@@H](CN(C)C)OCCCC[C@H](C)O3)cc1", "inhibition": "-5.26%"}, {"molecule": "C#CCN([C@@H](C)C(=O)OCC)S(=O)(=O)c1ccc(Br)cc1F", "inhibition": "-4.44%"}, {"molecule": "Cc1nc2c(OCc3ccc(Cl)cc3)cccn2c1N(C)Cc1cccs1", "inhibition": "-6.54%"}, {"molecule": "CCCCCCCCN1C(=O)[C@@H](CC(=O)N2CCN(C(=O)OCC)CC2)C[C@@]2(C(=O)OC)C1=C[C@H](C1CCCC1)O[C@@H]2C", "inhibition": "-9.25%"}, {"molecule": "CCCN(CCC)CCNC(=O)c1cc2c(C)nc3ccccc3c2o1", "inhibition": "-3.91%"}, {"molecule": "O=C(O)Cn1cnc2c(NCc3ccccc3)ncnc21", "inhibition": "-6.21%"}, {"molecule": "Cc1cc(NC(C)C)n2c(nc3ccccc32)c1C#N", "inhibition": "-0.654%"}, {"molecule": "COC(=O)[C@]12C[C@H](CC(=O)N3CCN(C(=O)C4CC4)CC3)C(=O)N(Cc3ccc4c(c3)OCO4)C1=C[C@H](C(C)(C)C)O[C@@H]2C", "inhibition": "-7.42%"}, {"molecule": "N#Cc1ccc(OCCCN2CCC(C(O)(c3ccccc3)c3ccccc3)CC2)c(F)c1", "inhibition": "-9.35%"}, {"molecule": "CCS(=O)(=O)c1ccc(O)c(NC(=O)COc2ccc(Cl)cc2)c1", "inhibition": "-1.51%"}, {"molecule": "O=C(NNC(=O)c1ccc(Cl)nc1)c1ccc(Br)cc1", "inhibition": "-6.15%"}, {"molecule": "O=C1[C@@H](c2ccccc2)[C@@H](c2ccccc2)N1c1ccccc1", "inhibition": "-7.31%"}, {"molecule": "COC(=O)C1=C(C)N(Cc2ccccc2C(F)(F)F)C(=NCc2ccc(OC)cc2)NC1c1cccc(C(F)(F)F)c1", "note": "(configuration not stated)", "inhibition": "-9.27%"}, {"molecule": "Nc1ncnc2c1ncn2[C@@H]1O[C@H](C(=O)N[C@@H](CCc2ccccc2)C(=O)NCC(=O)N2CCOCC2)[C@@H](O)[C@H]1O", "inhibition": "-4.61%"}, {"molecule": "Cc1ccc(C)c(CN2CCC(CNC(=O)C3CCCN(c4ncnc5c4nc4n5CCCCC4)C3)CC2)c1", "note": "(configuration not stated)", "inhibition": "-13.7%"}, {"molecule": "CCCCOCCCNC(=O)C[C@@H]1C[C@@]2(C(=O)OC)CCCCC=C2N(CCC2=CCCCC2)C1=O", "inhibition": "-3.67%"}, {"molecule": "C=CCN=C1NC(c2cccc(C(F)(F)F)c2)C(C(=O)OC)=C(C)N1C", "note": "(configuration not stated)", "inhibition": "-4.33%"}, {"molecule": "O=C(NS(=O)(=O)c1cccs1)[C@H]1O[C@@H](n2ccc(=O)[nH]c2=O)[C@H](O)[C@@H]1O", "inhibition": "-3.64%"}, {"molecule": "COc1ccccc1C(=O)N1O[C@]23C=C[C@]14C[C@@H](O)CC[C@]4(C)C2CC[C@]1(C)[C@@H]([C@H](C)/C=C/[C@H](C)C(C)C)CC[C@H]13", "note": "(some centres not stated)", "inhibition": "-9.42%"}, {"molecule": "COc1ccc(C2C(C#N)=C(N)N(c3ncn[nH]3)C3=C2C(=O)CCC3)cc1", "note": "(configuration not stated)", "inhibition": "-4.27%"}, {"molecule": "CCn1c(=N)c(C(=O)NCCCOC)cc2c(=O)n3cccc(C)c3nc21", "inhibition": "45.8% (active)"}, {"molecule": "Cc1cc2c(nc1C)CCCN2C", "inhibition": "-4.25%"}, {"molecule": "Cc1ccc(NC(=O)N2c3ccccc3SC2c2ccco2)c(C)c1", "note": "(configuration not stated)", "inhibition": "-10.9%"}, {"molecule": "COc1ccc(-c2ccccc2C2Cc3nnccc3CN2C(=O)Nc2ccccc2)cc1", "note": "(configuration not stated)", "inhibition": "-4.58%"}, {"molecule": "CC(C)CNc1cccc2c1S(=O)(=O)N[C@H](C)CO2", "inhibition": "-7.79%"}, {"molecule": "NC(=O)c1ncn([C@@H]2O[C@H](C(=O)O)[C@@H](O)[C@H]2O)n1", "inhibition": "-4.52%"}, {"molecule": "CCCN1C(=O)c2[nH]nc(-c3ccccc3)c2C1c1ccccc1", "note": "(configuration not stated)", "inhibition": "-3.81%"}, {"molecule": "O=C(NCc1ccccc1)[C@H]1CCCN1C(=O)[C@H]1CCCN1C(=O)c1cc(F)cc(F)c1", "inhibition": "-8.46%"}, {"molecule": "COc1ccc(SSc2ccc(OC)cc2C(=O)O)c(C(=O)O)c1", "inhibition": "-2.9%"}, {"molecule": "CCOCCCNc1c(CC)c(C)c(C#N)c2nc3ccccc3n12", "inhibition": "61% (active)"}, {"molecule": "COC(=O)C1=C(C)N(Cc2cccc(C(F)(F)F)c2)C(=NCc2ccccc2)NC1c1ccc(Cl)cc1", "note": "(configuration not stated)", "inhibition": "-3.3%"}, {"molecule": "O=C1Nc2ccccc2C1=NN=Cc1ccco1", "inhibition": "-4.56%"}, {"molecule": "Fc1ccc(-c2ccc(NCCN3CCOCC3)nn2)cc1", "inhibition": "-2.08%"}, {"molecule": "CCOC(=O)C1=C(C(=O)OCC)C2N(Cc3ccc(C#N)cc3)c3ccccc3[C@@]23C[C@@H](C(=O)OC)N(S(=O)(=O)c2ccc(F)cc2)C3=N1", "note": "(some centres not stated)", "inhibition": "-8.5%"}]}]}
